The values that follow come from PubChem BioAssay AID1076 (NMMLSC, 2008).

This assay is described as follows: LNCaP cell loss by flow event count, confirmation, cytotoxicity control for prostate differentiation activator project, single point (AID 1076).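 Also: counts scatter-gated live cells after medium removal discards detached dead cells.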 As to conditions: flow cytometry event count, 4 d, stronger effect = lower value. On the technique in general: In flow cytometry, cells or beads pass a laser one at a time.

The source made the active and inactive calls.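 The calls were made as follows: active = cell event count below 40, meaning activity score above 60 where score is 100 minus count; inactive = the rest.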

On to `CC(C)n1c(=S)[nH]c2c1c(=O)[nH]c(=O)n2C`, for which the cell event count runs as follows: (at 100 µM) 221 (inactive); (event count, at 10 µM) 146.
For the molecule `COc1cccc(Oc2cnc(N)nc2-c2ccc(OC)cc2O)c1`, the cell event count (at 100 µM) is 9 (inactive) and the cell event count (event count, at 10 µM) was determined as 180.
With `COc1ccc(CCNC(=O)C2CCN(Cc3nc(-c4ccccc4C)oc3C)CC2)cc1OC`, the cell event count is 1 (inactive) (at 100 µM) and 188 (event count, at 10 µM).
For `COc1ccc(-c2cc(-c3ccc(F)cc3)nc(N3CCN(C)CC3)n2)cc1`, in that order: 3 (inactive) and 118.
For `COc1ccc(N2CCN(CCCNC(=O)CCCn3c(=O)[nH]c4ccsc4c3=O)CC2)cc1`, in that order: 13 (active) and 25.5.
Taken in the same sequence, the figures for `COc1ccc(-c2cc3c(=O)n(CC(=O)NC4CCN(Cc5ccccc5)CC4)ncn3n2)cc1` were 180 (inactive) and 257.
Consider `O=C1c2ccccc2C(Nc2ccc3c(c2)OCO3)N1Cc1ccc2c(c1)OCO2` (stereo not drawn), for which the cell event count is 178 (inactive) (at 100 µM) and 189 (event count, at 10 µM).
Regarding `COC(=O)Nc1sc2c(c1C(N)=O)CCCCCC2`, the cell event count is 80 (inactive) (at 100 µM) and 202 (event count, at 10 µM).
On to `CCOc1ccc(NC(=O)COc2nsnc2N2CCCCC2)cc1`, for which the cell event count is, setting by setting: (at 100 µM) 23 (active); (event count, at 10 µM) 63.5.
For `Cc1oc(-c2cccc(Cl)c2)nc1CN1CCCC(C(=O)NC(C)c2ccc3c(c2)OCCO3)C1` (stereo not drawn), in that order: 9 (inactive) and 136.
With `CCOc1ccc(C(=O)Nc2ccc(Cl)cn2)cc1Cl`, the cell event count by setting is: (at 100 µM) 41 (inactive); (event count, at 10 µM) 86.
With `O=C(NCCc1c[nH]c2ccccc12)C(F)(F)C(F)F`, the cell event count by setting is: (at 100 µM) 111 (inactive); (event count, at 10 µM) 118.
Taken in the same sequence, the figures for `COc1ccc(CCn2c(=N)c(C(=O)NCc3ccco3)cc3c(=O)n4ccccc4nc32)cc1` were 32 (inactive) and 225.
Taken in the same sequence, the figures for `CN(CC(O)COc1ccc(OCC(O)CN(C)C2CCCCC2)cc1)C1CCCCC1` (stereo not drawn) were 249 (inactive) and 118.
